Screening results: PubChem BioAssay, Sanford-Burnham Center for Chemical Genomics
HIF-2a inh: inhibitors of HIF-2a. 786-0 RCC cells HIF-2a reporter, luciferase luminescence, overnight. inhibition, % at 18.8 µM. actives 0.72% (n = 360,000). AID 624352;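 active = inhibition of the luminescence signal of 40% or more relative to plate controls, in a single-dose primary screen at 18.75 µM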
CF NFkB block: inhibitors of cystic fibrosis induced NF-kB. KKLEB NF-kB-GFP reporter, PAF-induced, GFP fluorescence overnight. inhibition, % at 5 µM. actives 0.86% (n = 360,000). AID 588850;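 active = at least 50% inhibition at 5 µM, scaled per plate between neutral and stimulator controls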;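 note: PAF is a Pseudomonas aeruginosa culture filtrate used as stimulus; plate controls were PAF-stimulated DMSO wells for no effect and unstimulated DMSO wells for full effect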
TWEAK Fn14 block: TWEAK-Fn14 signaling inhibition; AID 1159606; actives 2% (n = 360,000); inhibition, % at 10 µM; TWEAK-stimulated Fn14 reporter cells, luciferase luminescence, 8 h; in the data active = inhibition above about 50%
Peg3 prom inh: reduces Peg3 promoter-driven luciferase expression in HeLa | HeLa PEG-Prom luciferase reporter, luminescence, overnight | actives 1.7% (n = 360,000) | AID 588405 | inhibition, % at 20 µM;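 active = inhibition of at least 50% at 20 µM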
KKLEB cytotox: counter-screen for CF NF-kB inhibitors: cytotoxicity. KKLEB CF airway cells viability, ATPlite luminescence, overnight; stronger effect = lower value; cells stimulated with P. aeruginosa culture filtrate. activity change (cytotoxicity), % at 5 µM. actives 0.36% (n = 360,000);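 active = corrected activity change at or below -50% at 5 µM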
TROY NFkB inh: inhibitors of TROY-dependent NF-kB signaling; Q293 LMP1-TROYcd NF-kB luciferase reporter, 4 h; inhibition, % at 10 µM; actives 0.98% (n = 360,000); AID 1347056;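 active = compounds whose plate-normalised and pattern-corrected inhibition of the luciferase reporter signal at the single screening dose is 50% or more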
* hit, by the source's call; . = no result shown. Compounds with a hit are over-represented: about 4% of the library has one in this group of screens.

SMILES | HIF-2a inh | CF NFkB block | TWEAK Fn14 block | Peg3 prom inh | KKLEB cytotox | TROY NFkB inh
CC1(C(=O)NCc2ccccc2)CSCC(=O)N1CC(F)(F)F (configuration not stated) | -4.8 | . | . | . | . | .
CC1(C)C(=O)N(c2ccccc2)C1c1ccccc1O (configuration not stated) | 35.8 | 18.2 | 19.2 | 52.5* | -10.8 | 7.9
CC1=C(C(=O)Nc2ccccc2C(=O)NC2CCC(C)CC2)SCCO1 (configuration not stated) | -38.8 | 3.5 | 2.7 | -34.5 | 2.5 | -0.2
COc1ccc(CCNC(=O)Nc2nc(C(N)CCc3ccccc3)cs2)cc1OC (configuration not stated) | 1.0 | -0.3 | 10.2 | 27.7 | 0.6 | 5.0
C=CCN(c1ccccc1OC)S(=O)(=O)c1cccc(C(=O)OCC(=O)N2CCOCC2)c1 | 0.4 | -27.8 | -0.4 | 8.5 | -5.5 | -5.4
O=C(Nc1nc2c(s1)CCCC2)C1COc2ccccc2O1 (configuration not stated) | -43.8 | -2.3 | 82.0* | -75.6 | -13.7 | 71.1*
Cn1c(=O)c2cc(S(=O)(=O)Nc3cc(C(=O)O)cc(C(=O)O)c3)ccc2n(C)c1=O | 13.0 | 2.6 | -5.3 | 12.2 | 4.5 | 2.4
CC(C)CN(C(=O)COc1ccc2ccc(=O)oc2c1)C1CCS(=O)(=O)C1 (configuration not stated) | -0.2 | 24.0 | 61.3* | 6.7 | -13.0 | -12.2
Cc1ccc(S(=O)(=O)N(C)c2ccc3c(ncn3C)c2[N+](=O)[O-])cc1 | 4.6 | -17.9 | -3.4 | -4.6 | -7.0 | 8.9
Cc1ccc(OCCN2CCN(c3ncnc4sc(C)c(C)c34)CC2)cc1 | 11.2 | 2.5 | 50.4* | 18.8 | -16.7 | 38.6
CCCCN(CCCC)c1nc(-c2ccncc2)nc2ccccc12 | 28.7 | -4.0 | 27.1 | 51.5* | -16.8 | 25.8
O=C(O)CSCC(=O)N1CCN(c2nc3cc(Cl)ccc3s2)CC1 | 11.1 | -8.4 | 61.6* | -2.4 | 2.1 | 5.1
O=C(/C=C/c1ccc(Cl)cc1)N1CCN(c2ccc([N+](=O)[O-])c(N3CCOCC3)c2)CC1 | 4.9 | -18.9 | 64.3* | 43.4 | -1.1 | 56.4*
Cc1cccc(/C=N/NC(=O)C(C)Nc2cccc3ccccc23)n1 (configuration not stated) | -26.7 | -14.3 | 12.8 | -16.7 | 8.2 | -3.3
C=CCOc1c(Cl)cc(C(=S)N2CCCC2)cc1OCC | 19.4 | -4.1 | 8.2 | 7.0 | -2.0 | 3.5
COc1ccc(C(C)=O)cc1COc1cccnc1[N+](=O)[O-] | -12.9 | 11.0 | 23.9 | -8.7 | -7.1 | 13.2
O=C(NC1=C(Nc2ccc(Cl)cc2)C(=O)c2ccccc2C1=O)c1ccccc1 | 7.7 | 6.8 | 26.9 | 2.8 | -5.7 | 21.4
CCOc1ncccc1C(=O)OCC(=O)c1ccc(Br)s1 | 6.4 | 31.6 | 11.7 | 10.9 | -23.3 | -1.9
COc1ccc(NC(=O)CSc2ccc(NC(C)=O)cc2)cc1S(=O)(=O)N1CCOCC1 | 6.6 | -7.5 | -13.7 | -1.3 | 5.9 | 3.4
Cc1cc(N/N=C/c2ccc(O)cc2)nc(NS(=O)(=O)c2ccccc2)n1 | 54.2* | -33.9 | 48.5 | 10.0 | 19.7 | 15.7
COc1ccc(CC(=O)Nc2cccc(-c3nnc(-c4cccc(C)c4)o3)c2)cc1OC | -81.9 | 4.3 | 88.9* | -55.6 | -0.1 | 60.9*
c1ccc(-c2csc3ncnc(NCCN4CCOCC4)c23)cc1 | 18.0 | 32.9 | 12.9 | 21.1 | -12.9 | 26.6
CCCN1C/C(=C/c2ccc3c(c2)OCO3)C(=O)/C(=C/c2ccc3c(c2)OCO3)C1 | 89.0* | -39.2 | 19.0 | 106.6* | 14.4 | -9.2
CCc1cc[n+](C2=C([O-])c3ccccc3C(=O)/C2=N\S(=O)(=O)c2cccs2)cc1 | -32.1 | 73.5* | 15.8 | -20.3 | -24.9 | 24.2
Cc1cccc2sc(N(CCCN(C)C)C(=O)c3ccc(C(=O)c4ccccc4)cc3)nc12 | -4.7 | 29.2 | 22.0 | 86.2* | 5.5 | -22.7
SMILES | HIF-2a inh | CF NFkB block | TWEAK Fn14 block | Peg3 prom inh | KKLEB cytotox | TROY NFkB inh
COc1ccc(N2C(=O)CC(Sc3nnc(-c4ccccc4)o3)C2=O)cc1 (configuration not stated) | 4.2 | 26.1 | -6.6 | 84.9* | 4.9 | -9.6
Nc1cc([N+](=O)[O-])cc2oc(-c3ccccc3)cc12 | -250.9 | -61.5 | -9.2 | -263.9 | -1.0 | 17.0
CCOc1ccccc1C(=O)N(Cc1sccc1C)C1CCS(=O)(=O)C1 (configuration not stated) | 6.5 | 1.9 | -0.6 | 2.5 | 11.2 | -1.2
CCCc1nc2ccccc2c(C(=O)OCC(=O)Nc2cccc(S(=O)(=O)N3CCOCC3)c2)c1CC | 9.6 | 6.6 | 60.7* | 53.0* | 1.6 | 41.9
COc1ccc(NC(=S)N/C(=N/CS(=O)(=O)c2ccccc2)c2ccccc2)cc1 | -347.8 | -12.4 | 51.6* | -198.3 | -9.3 | -18.8
COc1ccc(-c2cn[nH]c2-c2ccc(OCc3ccc([N+](=O)[O-])cc3)cc2O)cc1OC | 18.9 | 36.4 | 82.7* | 35.6 | -9.9 | 49.5
CC1=C/C(=N\OS(=O)(=O)c2ccccc2)C(C(C)C)=CC1=O | 29.5 | 4.4 | 49.1 | 95.7* | 9.8 | 14.5
CN1CCN(C(=O)CCn2c(=S)[nH]c3ccccc3c2=O)CC1 | 14.2 | 9.9 | -5.2 | -38.3 | -6.3 | 12.6
Nn1c(SCC(=O)Nc2ccccc2F)nnc1-c1cccs1 | 5.3 | -4.5 | -14.1 | -7.6 | -34.8 | -8.6
O=C(C[C@@H]1CC[C@H](NC(=O)c2ccc3c(c2)OCO3)[C@@H](CO)O1)NCc1ccc(F)cc1 | 4.8 | . | . | . | . | .
Cc1ccc(/C=C2\SC(=S)N(CCC(=O)N3CCCCC3)C2=O)cc1 | 22.4 | 17.0 | -17.5 | 20.4 | 10.6 | 9.6
CCN(CC)c1ccc(C=Nc2ccc(N(C)C)cc2)c(O)c1 | -93.4 | -5.0 | 58.0* | -103.2 | 0.8 | -5.1
COc1ccc(-c2cc(=O)oc3cc(OC(C)C(=O)NC4CC4)ccc23)cc1 (configuration not stated) | 10.8 | 1.1 | -9.0 | 22.7 | 3.8 | -16.6
Nc1cccc2c1C(=O)N(CCOc1ccccc1F)C2=O | -76.5 | -15.6 | 58.6* | -130.6 | 2.1 | 18.6
COCCNC(=O)C1(S(=O)(=O)c2ccccc2)CC=CC1 | -43.7 | -7.8 | -0.4 | -39.7 | 3.6 | -26.8
CCCCCC(=O)N1C[C@@H](n2cc(C3CC3)nn2)[C@H](O)C[C@@H]1c1ccc(OC)cc1 | 10.4 | -3.0 | -3.8 | -6.3 | 10.4 | -3.8
COc1ccc2c(C(=O)CCl)c[nH]c2c1 | -32.0 | 73.1* | 53.1* | 48.1 | -51.7* | 3.8
